Bioassay records deposited in PubChem by National Center for Advancing Translational Sciences (NCATS).
An excerpt weighted towards active compounds, which were near 19% of everything screened.
KB-V1 MDR tox = qHTS assay for MDR1-selective chemotherapeutics: Primary screen using the drug-selected MDR subline cells KB-V1; Potency, µM (titrated, usually from 46.1 µM), usual class: cytotoxic; actives 3.4% (n = 400,000); KB-V1 MDR cells viability, CellTiter-Glo, 72 h; also: nearly all actives have a fitted effect of over 60% in size
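Luminescent ATP read-out (CellTiter-Glo, 10 min) measures survival of drug-selected KB-V1 MDR cells after 72 h, 37 degrees C compound exposure. Medium: phenol-red-free DMEM, 10% FBS. Values from fitted concentration-response curves.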
HT1080-NT tox = qHTS for induction of synthetic lethality in tumor cells producing 2HG: qHTS for the HT-1080-NT fibrosarcoma cell line; Potency, µM (doses to about 46.1 µM), inactives show top-dose activity, negative = less viability, actives largely listed as cytotoxic; HT-1080-NT fibrosarcoma viability, CellTiter-Glo ATP luminescence, 48 h; actives 1.6% (n = 360,000);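 also: NT is the 2HG producing partner of a matched IDH1 knockdown line; 0% = DMSO-treated cells and -100% = media-only wells without cells; nearly all actives have a fitted effect of over 55% in size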
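Compounds were tested in concentration-response format on HT-1080-NT cells for 48 hours at 37 degrees C. Cell viability came from CellTiter-Glo luminescence; curves were classified by r2, response magnitude and activity.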
KB-3-1 cytotox = qHTS assay for MDR1-selective chemotherapeutics: Primary screen using the parental adenocarcinoma cell KB-3-1. KB-3-1 viability, CellTiter-Glo ATP luminescence, 72 h. Potency, µM (highest dose often 46.1 µM), actives largely listed as cytotoxic. actives 1.4% (n = 400,000). AID 1347075, 2019; also: nearly all actives have a fitted effect of over 60% in size
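Cytotoxicity measured as CellTiter-Glo luminescence after 72 h at 37 C. Compound titrations were pinned onto drug-naive KB-3-1 parental adenocarcinoma cells grown in DMEM with 10% FBS, and normalized data fitted to concentration-response curves.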
HT1080 IDH1KD tx = qHTS for induction of synthetic lethality in tumor cells producing 2HG: qHTS for the HT-1080-IDH1KD cell line; HT-1080 IDH1 knockdown viability, ATP luminescence, 48 h; Potency, µM (highest dose often 46.1 µM), inactives show top-dose activity, negative = toxicity, usual class: cytotoxic; actives 2% (n = 360,000);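 also: 0% = DMSO wells and -100% = cell-free medium wells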
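CellTiter-Glo luminescence after 48 h compound exposure at 37 degrees C of IDH1-knockdown HT-1080 cells in 5% FBS RPMI. %Activity scaled between DMSO wells and cell-free media wells, with curves fitted and assigned curve classes.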
DT40 TDP1 no CPT = qHTS for Inhibitors of human tyrosyl-DNA phosphodiesterase 1 (TDP1): qHTS in cells in absence of CPT | DT40 Tdp1-/- hTDP1 cells, no CPT, ATP luminescence, 48 h | Potency, µM (highest dose often 46.2 µM), inactives show at the highest dose activity change, negative = growth inhibition, actives largely listed as inhibitors | actives 15% (n = 420,000); also: nearly all actives have a fitted effect of over 55% in size
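A cellular qHTS used chicken DT40 cells lacking endogenous Tdp1 but carrying stably transfected human TDP1. Compounds were applied without camptothecin, and cell growth kinetics were judged by ATP-dependent luminescence after ≥48 hr.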
TDP1 cell CPT = qHTS for Inhibitors of human tyrosyl-DNA phosphodiesterase 1 (TDP1): qHTS in cells in presence of CPT. chicken DT40 Tdp1-/-;hTDP1 cells + 20 nM CPT, ATP luminescence, 48 h. Potency, µM (top dose mostly 46.2 µM), inactives show top-dose activity change, negative = growth inhibition, usual class: inhibitors. actives 12% (n = 420,000); also: nearly all actives have a fitted effect of over 55% in size
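Chicken DT40 Tdp1-/- cells complemented with human TDP1, 400 cells/well, exposed to compounds plus 20 nM camptothecin for at least 48 h at 37 C; viability read as ATP content by CellTiter-Glo luminescence.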
* hit, by the source's call; i = inactive; ? = inconclusive; / = not tested or not shown; ! = not confirmed by another sample; [ ] = remark or other dose. Calls follow the shape of the dose curve; as a rule, active = well fitted curve in the direction sought with a large enough effect; inconclusive = small, poorly fitted or top-dose-only effect, or another doubt; inactive = no such curve, though single readings can be large; an effect the other way counts as inactive or inconclusive. Unless noted, % is scaled to controls: 0 for no effect and ±100 for the full control effect; potency is read from the fitted curve at half-maximal effect.

SMILES | KB-V1 MDR tox | HT1080-NT tox | KB-3-1 cytotox | HT1080 IDH1KD tx | DT40 TDP1 no CPT | TDP1 cell CPT
COC(=O)[C@@H](CC(C)C)N(Cc1ccccc1)S(=O)(=O)N(Cc1ccccc1)[C@@H](CC(C)C)C(=O)OC | ? | -3% | ? | -7% | 11µM*! | 21µM*
Cc1ccc(NC(=O)CN(C)S(=O)(=O)c2cccc3cccnc23)cc1C | i | -4% | i | -1% | 15µM* | ?
O=C(NCCCO)c1cc([N+](=O)[O-])cc2c1C=Cc1ccccc1O2 | i | -2% | i | -1% | ? | ?
COc1ccc(CCN2C(=O)CN(C3CCC(C)CC3)C(=O)C2c2ccc(OC(C)C)c(OC)c2)cc1OC (configuration not stated) | i | / | i | / | ? | 16µM*
Cc1cc(C)n(CC(=O)NNC(=O)c2ccc(OC(F)(F)F)cc2)n1 | i | 0% | i | 8% | -18% | -1%
CCc1ccc(C2CC(c3cccc(Cl)c3)n3nc(N)nc3N2)cc1 (configuration not stated) | i | -5% | i | 2% | 15µM* | 15µM*
COc1cccc(NC(=O)CN(C)C(=O)c2cc(-c3ccc(F)cc3)nc3ccccc23)c1 | ? | -15% | i | -30% | ? | ?
CC(C)(C(N)=O)N1CCN(c2ncc(C(F)(F)F)cc2Cl)CC1 | i | -2% | ? | ? | 15µM* | 15µM*
COc1ccc(-c2nc(CSCC(=O)NCCc3ccc(C)cc3)c(C)o2)cc1OC | i | / | i | / | 18µM* | 16µM*
C[C@H]1CN([C@@H](C)CO)S(=O)(=O)c2ccc(Br)cc2O[C@@H]1CN(C)C(=O)CCN1CCCCC1 | i | 1% | i | 8% | 6% | -13%
O=C(CCN=C1NS(=O)(=O)c2ccccc21)N1CCc2ccccc2C1 | i | 6% | i | 4% | -16% | 5%
COc1ccc(CNCc2ccc(OC)c3ccccc23)cc1 | i | -17% | i | -23% | ? | ?
CC(Sc1ncnc2ccccc12)C(=O)Nc1ccc2c(c1)OCCO2 (configuration not stated) | ? | -20% | i | -30% | 13µM* | 15µM*
CCOc1ccccc1C(=O)NCC(=O)OCc1csc(CC(=O)Nc2ccc(C)cc2)n1 | / | -4% | / | -13% | -7% | ?
CCCCN(C=O)c1c(CC)nc2ccc(C(=O)Nc3cc(-c4ccccc4)ccc3OC)cn12 | 23µM* | ? | ? | ? | 16µM* | ?
C=CCn1c(C)nnc1SCC(=O)c1[nH]c(C)c(C(C)=O)c1C | i | 7% | i | 8% | -19% | -29%
CC1(C)CC(=O)C2=C(C1)N(c1ccc(F)cc1)C(=O)CC2c1ccsc1 (configuration not stated) | i | 4% | i | -2% | -27% | -22%
CC(=O)NCCCC(=O)NNC1CC(=O)N(c2cccc(Cl)c2)C1=O (configuration not stated) | i | 13% | i | 20% | ? | ?
CCOC(=O)NC(c1ccc(C(C)C)cc1)C(Cl)(Cl)Cl (configuration not stated) | i | -2% | i | -2% | -9% | 0%
CCCCCN1C(C(=O)c2ccccc2)=C(OC(=O)CC)c2ccccc2S1(=O)=O | i | / | ? | / | 5.2µM* | 4.6µM*
C#CCN(Cc1ccco1)C(=O)c1ccc(OC2CCN(Cc3ccccn3)CC2)cc1 | 16µM* | -1% | i | -1% | ? | 18µM*
O=C(COc1ccc2c3c(c(=O)oc2c1)CCC3)NCC(O)c1ccccc1 (configuration not stated) | i | 1% | i | 1% | 0% | -22%
CC1Sc2ccc(S(=O)(=O)CCC(=O)N3CCN(c4cccc(Cl)c4)CC3)cc2NC1=O (configuration not stated) | i | -29% | ? | ? | 7.3µM* | 13µM*
CC(=O)N1CCN(C(=S)c2ccc(Cl)cc2)CC1 | i | 12% | i | 12% | -3% | 5%
O=C(Nc1ccc(Cl)cc1)Nc1csc([N+](=O)[O-])c1 | ? | 13µM* | i | 10µM* | 9.2µM* | 18µM*
SMILES | KB-V1 MDR tox | HT1080-NT tox | KB-3-1 cytotox | HT1080 IDH1KD tx | DT40 TDP1 no CPT | TDP1 cell CPT
CCN(CC)c1ccc2cc(-c3nc(-c4ccccc4F)no3)c(=O)oc2c1 | / | / | / | / | ? | -16%
COc1ccc(-c2cnc(C(O)c3ccc(-c4ccccc4)cc3)[nH]2)cc1 (configuration not stated) | i | -26% | i | 0% | ? | ?
Cc1ccc(C2(c3noc(CN4CCOCC4)n3)CCCC2)cc1 | i | 0% | i | -3% | -2% | 20%
FC(F)(F)Oc1ccc(NC(=S)Nc2ccccc2N2CCOCC2)cc1 | i | 0% | ? | -10% | 16µM* | ?
CCN(C[C@H]1N[C@@](Cc2ccccc2)(C(=O)OC)[C@H]2C(=O)N(Cc3ccccc3)C(=O)[C@@H]12)C(=O)Nc1ccc(Cl)cc1 | ? | ? | ? | ? | 18µM* | ?
COc1ccc2nc(Sc3c([N+](=O)[O-])nc(C)n3Cc3ccccc3)[nH]c2c1 | i | ? | ? | 21µM* | 23µM* | 18µM*
CCN(CC)c1ccc(CN(C(=O)c2cc(=O)c3ccccc3o2)C2CCS(=O)(=O)C2)cc1 (configuration not stated) | i | / | i | / | ? | 16µM*
COc1cccc(-n2nc(C(N)=O)c(O)cc2=O)c1 | i | 0% | i | 0% | -20% | 2%
COc1ccc(NC(=O)CSc2n[nH]c(-c3ccccc3)n2)cc1Cl | ? | / | i | / | ? | ?
